Source: publication PMC7862700, “An all-to-all approach to the identification of sequence-specific readers for epigenetic DNA modifications on cytosine”

Experiments:
Assay in all cases: DAPPL (digital affinity profiling via proximity ligation, sequencing); 10 mM Tris-HCl pH 7.5, 50 mM NaCl, 1 mM DTT, 4% glycerol, room temperature, 30 min; GST-TFs on glutathione beads, 16-mer random dsDNA library, 0.1% formaldehyde crosslink after washing; high values mean tight binding
FEV = biological target: T1, FEV (Homo sapiens, UniProt Q99581 1-238); details: protein: recombinant; tags: N-terminal GST; dsDNA, one strand shown
T1 sequence: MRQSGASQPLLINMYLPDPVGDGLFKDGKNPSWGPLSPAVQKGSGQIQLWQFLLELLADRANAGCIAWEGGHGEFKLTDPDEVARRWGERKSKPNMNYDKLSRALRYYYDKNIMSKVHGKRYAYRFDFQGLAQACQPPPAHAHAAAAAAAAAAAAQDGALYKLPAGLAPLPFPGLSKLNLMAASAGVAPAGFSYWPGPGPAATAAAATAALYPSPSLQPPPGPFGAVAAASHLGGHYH
Outline: (§1)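 Sequencing on an Illumina NextSeq500 followed washing, crosslinking with 0.1% formaldehyde, proximity ligation (BsaI/T4 ligase, 1 h, 37 °C) and PCR amplification of pools that had been incubated for 30 min at room temperature with 200 nmole of a random double-stranded 16-mer DNA library in Tris/NaCl/DTT/glycerol buffer. Each pool held DNA-barcoded human transcription factors, expressed in yeast as GST fusions and captured on glutathione beads, plus a tag-only sample. Binding signal is a hexamer's read frequency for a factor divided by its frequency in the tag-only sample.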

ETV5 = ETV5 (Homo sapiens, UniProt P41161 1-510); details: protein: recombinant; tags: N-terminal GST; dsDNA, one strand shown
Sequence of ETV5 (P41161 whole entry): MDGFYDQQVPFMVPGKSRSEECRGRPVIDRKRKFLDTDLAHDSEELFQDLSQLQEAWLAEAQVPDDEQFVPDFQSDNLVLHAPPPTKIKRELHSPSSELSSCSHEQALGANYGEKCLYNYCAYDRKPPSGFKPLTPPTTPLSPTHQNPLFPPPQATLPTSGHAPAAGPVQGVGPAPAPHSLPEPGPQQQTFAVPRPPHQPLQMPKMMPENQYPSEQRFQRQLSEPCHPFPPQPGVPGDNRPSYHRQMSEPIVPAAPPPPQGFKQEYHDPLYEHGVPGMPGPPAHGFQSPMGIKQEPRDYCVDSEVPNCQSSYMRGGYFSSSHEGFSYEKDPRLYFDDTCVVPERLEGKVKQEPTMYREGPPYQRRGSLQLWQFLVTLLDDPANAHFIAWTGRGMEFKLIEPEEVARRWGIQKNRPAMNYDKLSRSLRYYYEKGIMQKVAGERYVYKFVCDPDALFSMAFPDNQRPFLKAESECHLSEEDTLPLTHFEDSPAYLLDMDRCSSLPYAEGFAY
Outline: as §1

HSF1 = HSF1 (Homo sapiens, UniProt Q00613 1-529); details: protein: recombinant; tags: N-terminal GST; chain copies: 3; dsDNA, one strand shown
Sequence of HSF1 (Q00613 whole entry): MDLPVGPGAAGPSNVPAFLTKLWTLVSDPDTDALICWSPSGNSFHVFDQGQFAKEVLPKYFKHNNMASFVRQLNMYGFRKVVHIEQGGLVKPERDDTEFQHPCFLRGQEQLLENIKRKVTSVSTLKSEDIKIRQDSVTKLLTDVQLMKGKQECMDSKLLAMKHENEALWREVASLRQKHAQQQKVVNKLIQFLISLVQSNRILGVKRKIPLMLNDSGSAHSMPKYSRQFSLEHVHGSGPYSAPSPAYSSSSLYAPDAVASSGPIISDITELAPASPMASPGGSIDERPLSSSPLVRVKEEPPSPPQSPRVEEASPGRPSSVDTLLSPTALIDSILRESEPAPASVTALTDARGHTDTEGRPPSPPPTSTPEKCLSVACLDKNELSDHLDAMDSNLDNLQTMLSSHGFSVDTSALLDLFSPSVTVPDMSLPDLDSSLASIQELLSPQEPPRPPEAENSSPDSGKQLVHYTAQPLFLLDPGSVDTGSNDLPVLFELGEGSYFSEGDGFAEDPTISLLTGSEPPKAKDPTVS
Outline: as §1

SPIC = biological target: T2, SPIC (Homo sapiens, UniProt Q8N5J4 1-248); details: protein: recombinant; tags: N-terminal GST; dsDNA, one strand shown
T2 sequence: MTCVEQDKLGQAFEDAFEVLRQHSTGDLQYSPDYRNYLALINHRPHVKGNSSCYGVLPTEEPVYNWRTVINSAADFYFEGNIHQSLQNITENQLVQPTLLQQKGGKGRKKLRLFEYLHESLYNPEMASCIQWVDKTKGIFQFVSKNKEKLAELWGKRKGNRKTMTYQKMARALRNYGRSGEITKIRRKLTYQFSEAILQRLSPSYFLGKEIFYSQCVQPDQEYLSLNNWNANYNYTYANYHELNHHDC
Outline: as §1

ELF4 = ELF4 (Homo sapiens, UniProt Q99607 1-663); details: protein: recombinant; tags: N-terminal GST; dsDNA, one strand shown
Sequence of ELF4 (Q99607 whole entry): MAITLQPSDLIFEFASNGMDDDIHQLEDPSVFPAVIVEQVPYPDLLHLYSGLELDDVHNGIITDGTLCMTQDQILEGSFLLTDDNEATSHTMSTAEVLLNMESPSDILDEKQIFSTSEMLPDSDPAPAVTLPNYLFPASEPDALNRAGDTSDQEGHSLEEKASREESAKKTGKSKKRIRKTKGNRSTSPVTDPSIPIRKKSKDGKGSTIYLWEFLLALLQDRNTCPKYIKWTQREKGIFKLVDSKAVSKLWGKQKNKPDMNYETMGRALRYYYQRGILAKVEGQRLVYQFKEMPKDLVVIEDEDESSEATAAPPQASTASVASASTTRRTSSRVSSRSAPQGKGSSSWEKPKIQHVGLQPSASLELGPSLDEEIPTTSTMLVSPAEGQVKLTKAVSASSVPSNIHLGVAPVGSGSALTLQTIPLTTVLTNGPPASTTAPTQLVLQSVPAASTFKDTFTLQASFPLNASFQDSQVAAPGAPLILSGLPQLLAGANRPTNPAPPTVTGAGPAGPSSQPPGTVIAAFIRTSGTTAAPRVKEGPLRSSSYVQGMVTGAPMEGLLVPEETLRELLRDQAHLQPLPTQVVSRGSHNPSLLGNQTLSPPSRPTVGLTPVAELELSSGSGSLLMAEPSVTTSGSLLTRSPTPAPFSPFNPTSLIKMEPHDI
Outline: as §1

ELK4 = biological target: T3, ELK4 (Homo sapiens, UniProt P28324-2 1-405); details: protein: recombinant; tags: N-terminal GST; dsDNA, one strand shown
T3 sequence: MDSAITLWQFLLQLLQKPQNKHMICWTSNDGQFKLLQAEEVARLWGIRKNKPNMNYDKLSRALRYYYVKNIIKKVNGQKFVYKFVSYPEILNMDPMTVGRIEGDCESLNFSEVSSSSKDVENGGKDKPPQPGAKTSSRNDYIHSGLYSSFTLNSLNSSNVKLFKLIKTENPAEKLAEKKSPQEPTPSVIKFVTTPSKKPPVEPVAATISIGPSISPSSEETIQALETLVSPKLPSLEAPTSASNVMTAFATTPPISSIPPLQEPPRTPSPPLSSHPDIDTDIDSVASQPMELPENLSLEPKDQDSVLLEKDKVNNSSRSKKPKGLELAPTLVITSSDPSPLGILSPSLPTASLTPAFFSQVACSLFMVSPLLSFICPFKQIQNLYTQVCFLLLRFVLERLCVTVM
Outline: as §1

ETV2 = biological target: T4, ETV2 (Homo sapiens, UniProt O00321 1-342); details: protein: recombinant; tags: N-terminal GST; dsDNA, one strand shown
T4 sequence: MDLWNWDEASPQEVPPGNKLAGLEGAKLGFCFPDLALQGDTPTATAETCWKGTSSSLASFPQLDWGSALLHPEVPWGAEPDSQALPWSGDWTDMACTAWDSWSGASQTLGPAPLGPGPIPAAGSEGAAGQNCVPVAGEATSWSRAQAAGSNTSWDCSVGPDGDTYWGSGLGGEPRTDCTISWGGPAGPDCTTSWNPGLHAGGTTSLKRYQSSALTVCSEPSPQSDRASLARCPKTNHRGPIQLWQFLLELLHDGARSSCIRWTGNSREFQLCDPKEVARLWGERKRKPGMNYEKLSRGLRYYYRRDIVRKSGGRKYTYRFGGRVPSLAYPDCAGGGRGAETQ
Outline: as §1

ELF3 = biological target: T5, ELF3 (Homo sapiens, UniProt P78545 1-371); details: protein: recombinant; tags: N-terminal GST; dsDNA, one strand shown
T5 sequence: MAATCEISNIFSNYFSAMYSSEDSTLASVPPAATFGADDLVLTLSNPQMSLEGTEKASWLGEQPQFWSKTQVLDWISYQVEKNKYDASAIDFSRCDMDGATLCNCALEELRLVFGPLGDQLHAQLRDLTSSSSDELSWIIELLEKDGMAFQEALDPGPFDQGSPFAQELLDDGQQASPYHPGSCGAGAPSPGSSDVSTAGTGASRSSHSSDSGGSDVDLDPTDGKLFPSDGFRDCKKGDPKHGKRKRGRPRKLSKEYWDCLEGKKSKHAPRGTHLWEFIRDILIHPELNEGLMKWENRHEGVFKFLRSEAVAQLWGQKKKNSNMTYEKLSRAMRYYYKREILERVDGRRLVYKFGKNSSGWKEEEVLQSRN
Outline: as §1

ETV1 = ETV1 (Homo sapiens, UniProt P50549 1-477); details: protein: recombinant; tags: N-terminal GST; dsDNA, one strand shown
Sequence of ETV1 (P50549 whole entry): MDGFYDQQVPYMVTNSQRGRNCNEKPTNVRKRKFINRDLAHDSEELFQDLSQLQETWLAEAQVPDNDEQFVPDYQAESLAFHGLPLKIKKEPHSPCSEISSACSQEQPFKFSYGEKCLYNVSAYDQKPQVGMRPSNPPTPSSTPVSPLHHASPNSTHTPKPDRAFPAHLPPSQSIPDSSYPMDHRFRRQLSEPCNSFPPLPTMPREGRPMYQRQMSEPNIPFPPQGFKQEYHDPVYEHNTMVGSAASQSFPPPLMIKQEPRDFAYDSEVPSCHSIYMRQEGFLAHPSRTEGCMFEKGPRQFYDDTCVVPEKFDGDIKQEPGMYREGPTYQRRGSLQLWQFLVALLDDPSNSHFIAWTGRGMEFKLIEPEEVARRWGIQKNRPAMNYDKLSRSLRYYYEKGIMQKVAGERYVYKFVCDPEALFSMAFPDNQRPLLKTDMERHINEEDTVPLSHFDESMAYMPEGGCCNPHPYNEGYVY
Outline: as §1

ERF = biological target: T6, ERF (Homo sapiens, UniProt P50548 1-548); details: protein: recombinant; tags: N-terminal GST; dsDNA, one strand shown
T6 sequence: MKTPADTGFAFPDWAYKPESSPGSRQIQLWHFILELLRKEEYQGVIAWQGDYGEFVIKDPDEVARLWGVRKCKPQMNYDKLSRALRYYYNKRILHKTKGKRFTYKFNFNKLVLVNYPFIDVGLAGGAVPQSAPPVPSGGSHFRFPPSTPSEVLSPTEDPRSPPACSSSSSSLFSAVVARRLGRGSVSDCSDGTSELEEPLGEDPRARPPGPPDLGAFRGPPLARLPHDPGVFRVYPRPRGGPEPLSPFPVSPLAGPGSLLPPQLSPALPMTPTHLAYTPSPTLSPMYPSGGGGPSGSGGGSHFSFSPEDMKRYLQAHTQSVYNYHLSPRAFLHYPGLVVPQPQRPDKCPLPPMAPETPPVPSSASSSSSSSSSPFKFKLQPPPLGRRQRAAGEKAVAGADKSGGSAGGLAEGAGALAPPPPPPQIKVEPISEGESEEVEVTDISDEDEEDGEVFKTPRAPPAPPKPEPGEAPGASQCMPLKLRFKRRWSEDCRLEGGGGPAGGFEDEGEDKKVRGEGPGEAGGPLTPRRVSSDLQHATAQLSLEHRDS
Outline: as §1

ETV3L = biological target: T7, ETV3L (Homo sapiens, UniProt Q6ZN32 1-361); details: protein: recombinant; tags: N-terminal GST; dsDNA, one strand shown
T7 sequence: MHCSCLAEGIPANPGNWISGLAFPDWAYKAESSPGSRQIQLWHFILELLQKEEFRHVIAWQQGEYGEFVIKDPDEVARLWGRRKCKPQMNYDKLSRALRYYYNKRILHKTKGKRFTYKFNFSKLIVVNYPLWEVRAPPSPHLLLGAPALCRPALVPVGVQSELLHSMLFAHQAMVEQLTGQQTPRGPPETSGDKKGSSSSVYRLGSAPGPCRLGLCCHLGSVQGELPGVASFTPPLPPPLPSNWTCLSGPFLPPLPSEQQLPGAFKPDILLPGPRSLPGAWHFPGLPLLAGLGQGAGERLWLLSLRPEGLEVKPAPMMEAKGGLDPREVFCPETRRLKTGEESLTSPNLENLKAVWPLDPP
Outline: as §1

ETS2 = biological target: T8, ETS2 (Homo sapiens, UniProt P15036 1-469); details: protein: recombinant; tags: N-terminal GST; dsDNA, one strand shown
T8 sequence: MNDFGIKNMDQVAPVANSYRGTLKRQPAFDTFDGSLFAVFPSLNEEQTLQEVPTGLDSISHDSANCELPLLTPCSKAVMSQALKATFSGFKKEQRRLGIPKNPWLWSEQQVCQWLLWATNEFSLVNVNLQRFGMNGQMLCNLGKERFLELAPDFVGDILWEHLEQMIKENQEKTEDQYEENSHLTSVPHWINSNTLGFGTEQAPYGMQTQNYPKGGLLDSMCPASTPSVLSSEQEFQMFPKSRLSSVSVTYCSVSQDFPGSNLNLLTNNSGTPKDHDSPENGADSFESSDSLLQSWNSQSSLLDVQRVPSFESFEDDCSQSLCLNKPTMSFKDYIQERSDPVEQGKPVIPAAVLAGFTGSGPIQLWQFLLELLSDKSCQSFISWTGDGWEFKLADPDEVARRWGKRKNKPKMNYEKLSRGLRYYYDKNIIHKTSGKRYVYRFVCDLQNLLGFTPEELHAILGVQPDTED
Outline: as §1

SPDEF = biological target: T9, SPDEF (Homo sapiens, UniProt O95238 1-335); details: protein: recombinant; tags: N-terminal GST; dsDNA, one strand shown
T9 sequence: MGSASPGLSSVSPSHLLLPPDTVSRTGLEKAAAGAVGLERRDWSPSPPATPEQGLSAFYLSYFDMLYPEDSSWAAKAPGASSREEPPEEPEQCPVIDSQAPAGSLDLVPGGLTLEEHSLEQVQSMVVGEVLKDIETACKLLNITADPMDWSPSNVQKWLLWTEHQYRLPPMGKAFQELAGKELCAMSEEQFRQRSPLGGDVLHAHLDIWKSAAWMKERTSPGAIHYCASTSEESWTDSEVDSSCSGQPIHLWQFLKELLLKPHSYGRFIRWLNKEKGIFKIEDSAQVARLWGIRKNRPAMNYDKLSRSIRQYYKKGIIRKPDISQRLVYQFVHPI
Outline: as §1

ETV7 = biological target: T10, ETV7 (Homo sapiens, UniProt Q9Y603 1-341); details: protein: recombinant; tags: N-terminal GST; dsDNA, one strand shown
T10 sequence: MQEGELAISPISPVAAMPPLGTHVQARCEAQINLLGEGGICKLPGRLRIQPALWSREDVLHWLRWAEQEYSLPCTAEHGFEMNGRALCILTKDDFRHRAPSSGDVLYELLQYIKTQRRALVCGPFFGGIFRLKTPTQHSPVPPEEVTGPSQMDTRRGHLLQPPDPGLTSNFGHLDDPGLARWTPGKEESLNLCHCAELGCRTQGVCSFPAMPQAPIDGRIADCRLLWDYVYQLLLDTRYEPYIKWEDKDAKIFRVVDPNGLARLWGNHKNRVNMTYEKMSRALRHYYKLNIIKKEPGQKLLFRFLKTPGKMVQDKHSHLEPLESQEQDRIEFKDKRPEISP
Outline: as §1

ELF5 = biological target: T11, ELF5 (Homo sapiens, UniProt Q9UKW6-2 1-255); details: protein: recombinant; tags: N-terminal GST; dsDNA, one strand shown
T11 sequence: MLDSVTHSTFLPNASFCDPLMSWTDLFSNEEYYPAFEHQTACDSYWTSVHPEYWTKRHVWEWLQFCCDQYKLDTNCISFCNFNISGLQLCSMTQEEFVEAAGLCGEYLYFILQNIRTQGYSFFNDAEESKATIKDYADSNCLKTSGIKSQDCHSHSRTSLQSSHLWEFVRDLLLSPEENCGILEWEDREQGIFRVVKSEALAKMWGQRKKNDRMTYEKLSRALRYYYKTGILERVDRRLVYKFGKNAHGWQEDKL
Outline: as §1

ETV3 = biological target: T12, ETV3 (Homo sapiens, UniProt P41162-2 1-143); details: protein: recombinant; tags: N-terminal GST; dsDNA, one strand shown
T12 sequence: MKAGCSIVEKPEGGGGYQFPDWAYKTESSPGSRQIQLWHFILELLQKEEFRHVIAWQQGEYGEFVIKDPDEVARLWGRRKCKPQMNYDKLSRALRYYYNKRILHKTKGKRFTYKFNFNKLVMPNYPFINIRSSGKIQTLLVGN
Outline: as §1

ETV6 = ETV6 (Homo sapiens, UniProt P41212 1-452); details: protein: recombinant; tags: N-terminal GST; dsDNA, one strand shown
Sequence of ETV6 (P41212 whole entry): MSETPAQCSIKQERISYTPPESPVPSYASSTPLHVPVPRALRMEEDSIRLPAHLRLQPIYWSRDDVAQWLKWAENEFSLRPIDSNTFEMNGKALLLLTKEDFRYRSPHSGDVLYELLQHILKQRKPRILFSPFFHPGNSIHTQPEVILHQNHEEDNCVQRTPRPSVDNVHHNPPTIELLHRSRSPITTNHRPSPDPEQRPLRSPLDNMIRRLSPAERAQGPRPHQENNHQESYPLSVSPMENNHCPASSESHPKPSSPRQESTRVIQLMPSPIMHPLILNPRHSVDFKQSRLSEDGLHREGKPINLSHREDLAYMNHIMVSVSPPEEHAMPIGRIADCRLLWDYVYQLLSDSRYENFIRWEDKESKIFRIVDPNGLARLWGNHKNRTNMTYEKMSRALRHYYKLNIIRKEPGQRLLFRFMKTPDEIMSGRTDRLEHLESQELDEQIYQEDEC
Outline: as §1

Sequence	binding signal (FEV)	binding signal (ETV5)	binding signal (HSF1)	binding signal (SPIC)	binding signal (ELF4)	binding signal (ELK4)	binding signal (ETV2)	binding signal (ELF3)	binding signal (ETV1)	binding signal (ERF)	binding signal (ETV3L)	binding signal (ETS2)	binding signal (SPDEF)	binding signal (ETV7)	binding signal (ELF5)	binding signal (ETV3)	binding signal (ETV6)
CCGACG	1.22 fold enrichment (6-mer frequency, TF over GST control)	1.16 fold enrichment (6-mer frequency, TF over GST control)	1.02 fold enrichment (6-mer frequency, TF over GST control)	1.57 fold enrichment (6-mer frequency, TF over GST control)	1.29 fold enrichment (6-mer frequency, TF over GST control)	1.22 fold enrichment (6-mer frequency, TF over GST control)	1.31 fold enrichment (6-mer frequency, TF over GST control)	1.14 fold enrichment (6-mer frequency, TF over GST control)	1.2 fold enrichment (6-mer frequency, TF over GST control)	1.32 fold enrichment (6-mer frequency, TF over GST control)	1.23 fold enrichment (6-mer frequency, TF over GST control)	1.33 fold enrichment (6-mer frequency, TF over GST control)	1.19 fold enrichment (6-mer frequency, TF over GST control)	1.34 fold enrichment (6-mer frequency, TF over GST control)	1.28 fold enrichment (6-mer frequency, TF over GST control)	1.16 fold enrichment (6-mer frequency, TF over GST control)	1.31 fold enrichment (6-mer frequency, TF over GST control)
AATGGG	1.25 fold enrichment (6-mer frequency, TF over GST control)	1.28 fold enrichment (6-mer frequency, TF over GST control)	1.02 fold enrichment (6-mer frequency, TF over GST control)	1.26 fold enrichment (6-mer frequency, TF over GST control)	1.16 fold enrichment (6-mer frequency, TF over GST control)	1.27 fold enrichment (6-mer frequency, TF over GST control)	1.22 fold enrichment (6-mer frequency, TF over GST control)	1.13 fold enrichment (6-mer frequency, TF over GST control)	1.21 fold enrichment (6-mer frequency, TF over GST control)	1.16 fold enrichment (6-mer frequency, TF over GST control)	1.15 fold enrichment (6-mer frequency, TF over GST control)	1.19 fold enrichment (6-mer frequency, TF over GST control)	1.12 fold enrichment (6-mer frequency, TF over GST control)	1.2 fold enrichment (6-mer frequency, TF over GST control)	1.2 fold enrichment (6-mer frequency, TF over GST control)	1.19 fold enrichment (6-mer frequency, TF over GST control)	1.2 fold enrichment (6-mer frequency, TF over GST control)
